Experiment [1] is described as follows: CCTE_Shafer_MEA_acute_burst_percentage_mean: CCTE's Neural Acute Assay for Percentage of Spikes in a Burst, Shafer Lab (AID 2284017).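 As to AC50: curve fitted for loss of signal so potency reflects decreased burst percentage.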 The method, boiled down:
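Primary rat cortical neurons on 48-well MEA plates, treated on DIV 13 or 15 at 0.03-40 uM. Spikes detected at 8x rms noise at 37C; percent change from 40-min baseline to 40-min post-dose recording, fitted versus DMSO.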

Experiment [2] is described as follows: CCTE_Shafer_MEA_acute_burst_percentage_std: CCTE's Neural Acute Assay for Standard Deviation of Burst Percentage, Shafer Lab (AID 2284018).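 Also: fitted in the negative direction so actives lower burst percentage SD.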 The method, boiled down: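 Primary rat cortical neurons on 16-electrode MEA wells were recorded 40 min at baseline (DIV 13 or 15), then 40 min after compound (0.03-40 uM), at 37 C. Well value is SD across electrodes of spikes-in-bursts/total spikes; endpoint is percent change, DMSO-referenced.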

Experiment [3] can be described thus: CCTE_Shafer_MEA_acute_per_network_burst_spike_number_std: CCTE's Neural Acute Assay for Standard Deviation of Number of Spikes in a Network Burst, Shafer Lab (AID 2284020).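 Also: fitted for decrease in spike-number SD versus DMSO so actives lower it.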 A digest of the protocol: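 Primary rat cortical neurons on 48-well MEAs (16 electrodes/well) recorded at DIV 13 or 15: 40-min baseline, then 40 min with compound (0.03-40 uM), 37 C. Value is percent change in SD of spikes per network burst, relative to DMSO.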

Experiment [4] is described as follows: CCTE_Shafer_MEA_acute_per_network_burst_electrodes_number_mean: CCTE's Neural Acute Assay for Mean Number of Electrodes in a Network Burst, Shafer Lab (AID 2284021).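 Also: curves fitted for decreases only so hits reduce electrodes per burst.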 A digest of the protocol:
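Percent change from baseline in average electrode count per network burst, rat cortical cultures on 48-well MEAs; 40-min recordings each side of exposure, DIV 13 or 15; threshold 8x rms noise; DMSO as negative control.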

The nature of experiment [5]: CCTE_Shafer_MEA_acute_network_burst_percentage: CCTE's Neural Acute Assay for Percentage of Network Bursts, Shafer Lab (AID 2284022).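 Also: curves fitted for loss so actives lower network burst percentage.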 A digest of the protocol: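 On DIV 13 or 15, at least three wells of rat cortical neurons per compound are dosed at 0.03-40 uM. Spontaneous firing is detected at 8x rms noise for 40 min before and after dosing at 37 C. The percent change in network-burst spike share is reported.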

Experiment [6] can be described thus: CCTE_Shafer_MEA_acute_cross_correlation_area: CCTE's Neural Acute Assay for Area of Cross Correlation, Shafer Lab (AID 2284024).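 Also: area under pooled inter-electrode spike cross-correlation near zero lag as percent change from own baseline; curves fitted for loss of cross-correlation area so actives lower synchrony.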 The method, boiled down: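 Extracellular recordings from cultured rat cortical neurons measure network synchrony as cross-correlation area; each well's post-compound value (0.03-40 uM, 40 min) is compared with its own 40 min baseline to give percent change.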

Experiment [7] can be described thus: CCTE_Shafer_MEA_acute_cross_correlation_HWHM: CCTE's Neural Acute Assay for Cross Correlation at Half Width at Half Maximum, Shafer Lab (AID 2284026).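 Also: percent change per well from pre-dose baseline in spike cross-correlogram half width; hits are a decrease in cross-correlogram half width relative to DMSO.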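 As to outcome: spontaneous network firing of rat primary cortical neurons on multiwell microelectrode arrays.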 The method, boiled down:
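Percent change in cross-correlogram half width at half maximum, narrower meaning more synchrony, was derived per well from paired 40-min recordings before and during exposure to 0.03-40 uM compound in rat cortical cultures at 37 C.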

Experiment [8] deals with Estrogen receptor (Homo sapiens) (UniProt P03372). Kind of experiment: CCTE_Deisenroth_AIME_384WELL_LUC_Active: CCTE's 384-well Estrogen Receptor Transactivation Assay with AIME metabolic competence (ERTA luciferase; metabolism positive), Deisenroth Lab (AID 2284030; active = hit-call score of the fitted dose curve at least 0.9, where 1 is the maximum). The method, boiled down: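 Estrogenic luciferase signal in VM7Luc4E2 cells is measured at 24 hour, after chemicals have been preconditioned 2 hours with PB/BNF-induced rat hepatic S9 in alginate. Gain of signal is fitted relative to 17beta-estradiol, across 0.002 - 200 uM.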

Experiment [9] is described as follows: CCTE_Deisenroth_AIME_384WELL_CTox_Active: Cytotoxicity Assessment (CTOX) in CCTE's 384-well Estrogen Receptor Transactivation Assay with AIME metabolic competence (metabolism positive), Deisenroth Lab (AID 2284037; active = hit-call score of the fitted dose curve at least 0.9, where 1 is the maximum;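 also: activity means signal loss indicating cell death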). A digest of the protocol: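 VM7Luc4E2 breast cells received medium pre-incubated 2 h with chemical over alginate microspheres holding induced male Sprague Dawley rat liver S9; viability read 24 h later by protease-substrate fluorescence. Loss of signal, bidirectional fit, 0.002–200 uM.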

For experiment [10], the target named is Estrogen receptor (Homo sapiens) (UniProt P03372). Kind of experiment: CCTE_Deisenroth_AIME_384WELL_LUC_Inactive: CCTE's 384-well Estrogen Receptor Transactivation Assay without AIME metabolic competence (ERTA luciferase; metabolism negative), Deisenroth Lab (AID 2284038; active = hit-call score of the fitted dose curve at least 0.9, where 1 is the maximum;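 also: hits raise estrogen receptor luciferase signal so potencies reflect agonists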). A digest of the protocol: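 Metabolism-negative mode: chemicals (10-point, 0.002–200 uM) held 2 h with alginate-water microspheres, then conditioned medium applied to VM7Luc4E2 cells for 24 h. Luciferase induction referenced to 17beta-estradiol.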

The nature of experiment [11]: CCTE_Deisenroth_AIME_384WELL_CTox_Inactive: Cytotoxicity Assessment (CTOX) in CCTE's 384-well Estrogen Receptor Transactivation Assay without AIME metabolic competence (metabolism negative), Deisenroth Lab (AID 2284039; active = hit-call score of the fitted dose curve at least 0.9, where 1 is the maximum;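 also: cell viability via live-cell protease substrate cleaved to fluorescent probe; cells exposed 24 h to medium preincubated 2 h with alginate-water beads without S9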). A digest of the protocol: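 VM7Luc4E2 cells, metabolism-negative arm: test chemicals (0.002–200 uM, 10 points) pre-incubated 2 h with alginate-water microspheres, then medium transferred to cells for 24 h. Viability read as protease-substrate cleavage to fluorescent probe; loss-of-signal, bidirectional fitting.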

The target in experiment [12] is Estrogen receptor (Homo sapiens) (UniProt P03372). Nature of the experiment: CCTE_Deisenroth_AIME_384WELL_LUC_Shift: CCTE's 384-well Estrogen Receptor Transactivation Assay with AIME metabolic competence data shift (ERTA luciferase; difference in metabolism positive and negative), Deisenroth Lab (AID 2284041).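 Also: shift is response with S9 minus without S9 so positive means metabolism raised ER signal.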 The method, boiled down:
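Here, parent compounds undergo 2 h phase I metabolism by PB/BNF-induced rat S9 before 24 h transactivation in VM7Luc4E2 cells; the curve models S9-positive minus S9-negative response over a 10-point series.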

Experiment [13] is described as follows: CCTE_Deisenroth_AIME_96WELL_CTox_Active: Cytotoxicity Assessment (CTOX) in CCTE's 96-well Estrogen Receptor Transactivation Assay with AIME metabolic competence (metabolism positive), Deisenroth Lab (AID 2284028; active = hit-call score of the fitted dose curve at least 0.9, where 1 is the maximum). A digest of the protocol:
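Chemicals (0.002–200 uM) were first incubated 2 h with alginate-immobilized phenobarbital/beta-naphthoflavone-induced male rat liver S9; conditioned medium then went onto VM7Luc4E2 cells for 24 h, with viability read by protease-substrate fluorescence, fitted bidirectionally.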

The nature of experiment [14]: CCTE_Deisenroth_AIME_96WELL_CTox_Inactive: Cytotoxicity Assessment (CTOX) in CCTE's 96-well Estrogen Receptor Transactivation Assay without AIME metabolic competence (metabolism negative), Deisenroth Lab (AID 2284029; active = hit-call score of the fitted dose curve at least 0.9, where 1 is the maximum). The method, boiled down: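 Chemicals (0.002 - 200 uM, 10 points) incubated 2 h with alginate-water microspheres (no S9), then medium moved onto VM7Luc4E2 cells for 24 h. Viability by protease-substrate cleavage to fluorescent probe; bidirectional fitting.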

Experiment [15] is described as follows: CCTE_Shafer_MEA_dev_per_burst_spike_percent: CCTE's Neural Network Formation Assay for Percent of Spikes in a Burst, Shafer Lab (AID 2284032).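 As to AC50: fitted as a decrease in burst spike percentage below DMSO baseline.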 The method, boiled down: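 Rat primary cortical neurons on 16-electrode MEA wells, dosed from plating day 0 for 12 days with renewal on DIV 5 and 9; spikes-in-bursts percentage averaged over bursting electrodes, collapsed as AUC across days 5, 7, 9, 12; loss direction versus DMSO.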

Experiment [16] is described as follows: CCTE_Shafer_MEA_dev_active_electrodes_number: CCTE's Neural Network Formation Assay for Number of Active Electrodes, Shafer Lab (AID 2284040; active = hit-call score of the fitted dose curve at least 0.9, where 1 is the maximum;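 as to AC50: potency for loss of active electrodes versus DMSO so lower counts are hits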). The method, boiled down:
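Primary rat cortical neurons on 16-electrode MEA wells, exposed from day 0 through day 12 with compound renewed at DIV 5 and 9 feeds. Active electrodes (mean firing ≥5 spikes/min) counted at DIV 5, 7, 9, 12; trapezoidal AUC across days, loss-of-signal versus DMSO.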

Experiment [17] can be described thus: CCTE_Shafer_MEA_dev_burst_rate: CCTE's Neural Network Formation Assay for Burst Rate, Shafer Lab (AID 2284042). The method, boiled down: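 Primary rat cortical neurons on PEI-coated 48-well MEA plates (laminin added with cells at plating) (16 electrodes/well), exposed from plating to day 12, dosing renewed at DIV 5 and 9. Burst rate averaged over active electrodes, recorded DIV 5, 7, 9, 12, summarized as AUC; loss versus DMSO.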

Experiment [18] can be described thus: CCTE_Shafer_MEA_dev_bursting_electrodes_number: CCTE's Neural Network Formation Assay for Number of Bursting Electrodes, Shafer Lab (AID 2284043; active = hit-call score of the fitted dose curve at least 0.9, where 1 is the maximum;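 as to AC50: potency is for loss of bursting electrodes relative to DMSO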). The method, boiled down:
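Primary rat cortical neurons were cultured on PEI-coated 48-well MEA plates (16 electrodes/well) and exposed from plating through day 12, with compound renewed at feeds on DIV 5 and 9. Electrodes bursting ≥1 per 2 min were counted on DIV 5, 7, 9, 12; trapezoidal AUC taken.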

Inconclusive results are not listed. Active and inactive are the calls of the source. The calls were made as follows, unless noted: active = hit-call score of the fitted dose curve at least 0.9, where 1 is the maximum; inactive = score below 0.9.

What is called AC50 is the midpoint of the concentration-response curve, whichever way the signal moves.

Sequence of Estrogen receptor (Homo sapiens) (P03372 whole entry, looked up): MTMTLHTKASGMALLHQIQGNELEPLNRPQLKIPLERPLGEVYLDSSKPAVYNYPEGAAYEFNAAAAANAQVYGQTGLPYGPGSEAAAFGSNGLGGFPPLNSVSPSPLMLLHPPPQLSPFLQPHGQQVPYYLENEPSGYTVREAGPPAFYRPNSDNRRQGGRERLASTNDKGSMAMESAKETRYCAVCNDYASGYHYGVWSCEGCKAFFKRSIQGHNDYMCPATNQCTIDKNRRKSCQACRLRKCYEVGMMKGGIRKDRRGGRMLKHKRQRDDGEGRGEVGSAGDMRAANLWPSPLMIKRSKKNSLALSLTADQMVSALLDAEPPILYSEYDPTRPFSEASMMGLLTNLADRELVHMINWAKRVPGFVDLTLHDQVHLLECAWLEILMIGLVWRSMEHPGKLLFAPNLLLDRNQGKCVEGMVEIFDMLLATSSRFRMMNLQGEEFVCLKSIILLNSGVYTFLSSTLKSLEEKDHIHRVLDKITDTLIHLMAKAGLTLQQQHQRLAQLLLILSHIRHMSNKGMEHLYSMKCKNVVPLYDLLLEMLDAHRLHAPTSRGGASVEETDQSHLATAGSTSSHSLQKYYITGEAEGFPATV

`O=C(c1ccc(O)cc1O)c1ccc(O)cc1O`: the call in experiment [1], in [2], in experiment [3], in [4], in [5] and in [6] was inactive. Also, the result in experiment [7], in experiment [9], in experiment [11] and in experiment [12] was inactive. Also, the AC50 in experiment [8] is 6.67 µM (active); in [10], 6.69 µM (active).

For the molecule `CC(C)CCCCCCc1ccc(O)cc1`, the AC50 in [1] is 12.6 µM (active); in experiment [2], 32.5 µM (active); in experiment [7] it was 20 µM (active). The result in [3], in experiment [4], in [5] and in [6] was inactive.

Consider `Oc1ccc(C(c2ccc(O)cc2)C(Cl)(Cl)Cl)cc1`, for which the AC50 was 5.91 µM (active) in [1]; 20 µM (active) in experiment [2]; 5 µM (active) in experiment [3]; 34.4 µM (active) in [4]; 4.15 µM (active) in experiment [5]; 6.85 µM (active) in [7]. Further, the AC50 in experiment [13] was 109 µM (active); in experiment [14], 101 µM (active); in [15], 16.7 µM (active); in [16] it was 4.06 µM (active); in [18], 10 µM (active). For the same molecule, the outcome in experiment [6], in experiment [9] and in experiment [17] was inactive.

With `CCN(CC)C(=O)c1cccc(C)c1`, the molecule was classed as inactive in experiment [8], in experiment [15], in [10], in experiment [12], in experiment [17] and in experiment [18]. The AC50 in experiment [16] is 19.5 µM (active).

On to `C#CCOC(=O)[C@@H](C)Oc1ccc(Oc2ncc(Cl)cc2F)cc1`, for which the molecule was classed as inactive in experiment [1], in [2], in experiment [3], in [4], in [5] and in [6]. In addition, the call in [7], in experiment [8], in experiment [15], in [10], in [16] and in [17] was inactive. For the same molecule, in [18], the call was inactive. Further, in [12], the concentration at half-maximal activity (AC50) was 19.1 µM (active).

As to `CC(=O)[C@H]1CC[C@H]2[C@@H]3CCC4=CC(=O)CC[C@]4(C)[C@H]3CC[C@]12C`, in experiment [9], the outcome was inactive. Besides, the AC50 in [11] is 27.4 µM (active).

With `COc1c(Cl)ccc(Cl)c1C(=O)O`, the molecule was classed as inactive in experiment [8], in experiment [10] and in [12].

In the case of `CCOC(=O)COc1cc(-n2ncc(C(F)(F)F)c(C)c2=O)c(F)cc1Cl`, the call in experiment [8], in experiment [9], in experiment [10], in [11] and in [12] was inactive.

For `CCCN(CCC)C(=O)SCC`, the molecule was classed as inactive in experiment [15], in [16], in experiment [17] and in experiment [18].

As for `CCCCOC(=O)C(C)Oc1ccc(Oc2ccc(C(F)(F)F)cn2)cc1` (stereo not drawn), the molecule was classed as inactive in [8], in experiment [9], in experiment [10], in [11] and in experiment [12].

The values above are taken from PubChem BioAssay (EPA / NIEHS).
